PubChem BioAssay (NCATS)
This is one part of the list. Where a call stands in place of a potency, no number is given. Results filed as inconclusive are left out. Active and inactive are the calls of the source. Calls follow the shape of the dose curve; as a rule, active = well fitted cell-killing curve with a large enough effect; inconclusive = small, poorly fitted or top-dose-only effect, or effect the other way; inactive = flat fitted curve, though single readings scatter.

assay: Cell viability qHTS assay in S16 Pmp22-F2sN cells - Confirmatory screen (AID 1508641); details: S16 Schwann cells viability, CellTiter-Glo ATP luminescence, 24 h; series mostly up to 57.5 µM
From the text: Assay Provider: Jim Inglese Ph.D. National Center for Advancing Translational Science, National Institutes of Health, Rockville, MD CMT is a heterogeneous group of neurological disorders that affect approximately 1 in 2,500 people. In particular, the most common form of CMT, CMT1A is genetically linked to the duplication of the PMP22 gene which leads to Schwann cell overexpression, thus manifesting itself as a typical case of dose-sensitive diseases. To identify small molecule compounds that can mediate the expression of PMP22 we developed a phenotypic assay screening strategy by utilizing genome editing techniques to construct Schwann cell lines containing novel reporter technology to monitor the transcriptional or translational regulation of PMP22. For high sensitivity we use a bioluminescent reporter system embedded in the 3' UTR of the PMP22 gene (S16(c9) Pmp22-F2sN) to identify compounds that inhibit gene expression. […] We can further discriminate the effect of all transcriptionally active molecules on PMP22 translation or stability with an assay that incorporates a short NLuc peptide (HiBiT) at the C-terminus of expressed PMP22 (S16(f8) PMP22-HiBiT) allowing alpha complementation and luminescence detection of membrane-associated PMP22 protein. These assays were screened against the NCATS Sytravon Library Collection. Miniaturization of these assays to 1536-well plate format for quantitative high throughput screening (qHTS) yielded rich data sets immediately from the qHTS assay (S16(c9) Pmp22-F2sN), when compared with data from a cell viability assay (Cell TiterGlo) to identify compounds that decreased the output signals through cellular toxicity to streamline the selection process of actives for subsequent characterization using the HiBiT assay (S16(f8) PMP22-HiBiT).
Cell viability assay in S16 Pmp22-F2sN cells PROTOCOL TABLE (format as described by Inglese J, Shamu CE and Guy RK. 2007) SEQUENCE No. (e.g., 1, 2, 3, etc.); PARAMETER (e.g., Cells, Incubation, Reagent, etc.); VALUE and DESCRIPTION. 1. Cells. Add 500-1,000 cells in 4 uL in growth media (DMEM High Glucose, No Phenol Red media + 10% heat-inactivated FBS + 1% Pen/Strep supplemented media) per well into Greiner 1536-well white/solid bottom high base, TC-treated plates. 2. Compounds. Library compounds and controls added at 23nL per well, transferred by Pin Tool. 3. Incubation. Incubate plates at 37C, 5% CO2, 95% RH for 24 h. 4. Reagent. Add 3uL CellTiter-Glo per well of Greiner 1536-well plates. 5. Incubation. Incubate plates at room temperature for 15 min., protect from light. 6. Detector. FLuc luminescence measured using CCD-based camera (Viewlux). NOTES (numbers refer to Sequence numbers above; values are from representative experiments) 6. Luminescence Read: Clear filter; Exposure = 1 sec, Gain = High, Speed = Slow, Binning = 2X REFERENCES: 1. Inglese J, Shamu CE and Guy RK, Reporting data from high throughput screening of small molecule libraries, Nature Chemical Biology, 2007, 3(8): 438-441. doi.org/10.1038/nchembio0807-438 2. Yasgar A, Shinn P, Jadhav A, Auld DS, Michael S, Zheng W, Austin CP, Inglese J and Simeonov A, Compound Management for Quantitative High-Throughput Screening. J. Assoc. Lab. Auto., 2008, 13: 79-89. doi: 10.1016/j.jala.2007.12.004
Potency is read from the fitted curve at half-maximal effect.

| Compound | Potency |
| --- | --- |
| O=C(NCCCN1CCN(c2cccc(Cl)c2)CC1)c1nnc(Cc2ccc(F)cc2Cl)o1 | inactive |
| Cc1sc(C2C(C#N)=C(N)N(c3cccc(Cl)c3)C3=C2C(=O)CCC3)cc1CN1CCOCC1 (stereo not drawn) | inactive |
| CCOc1ccc(NC(=O)c2c(NC(=O)Cc3ccccc3)sc3c2CCC(C)C3)cc1 (stereo not drawn) | inactive |
| Cc1cc(OCC(=O)NCC2(N(C)C)CCCCC2)cc(C)c1Cl | inactive |
| CCC1=Nc2cc(C(=O)NCCCOC(C)C)ccc2Sc2ccc(C)cc21 | inactive |
| CC(C)(C)c1ccc(C(=O)NCC(c2ccco2)S(=O)(=O)c2ccc(F)cc2)cc1 (stereo not drawn) | inactive |
| CCCn1c(=N)c(C(=O)NCc2ccccc2)cc2c(=O)n3cccc(C)c3nc21 | inactive |
| COc1ccc(C2Sc3ccccc3NC3=C2C(=O)c2ccccc23)c(OC)c1OC (stereo not drawn) | inactive |
| O=S(=O)(c1ccc(Cl)cc1)c1nnn2c1nc(NC1CCCC1)c1sccc12 | inactive |
| COc1cccc(NC(=O)CSC2=Nc3ccccc3C3=NC(CC(=O)NC4CCCCC4)C(=O)N23)c1 (stereo not drawn) | inactive |
| CCOC(=O)c1c(C)[nH]c(CCC(=O)NCCCN2CCN(c3cc(C)ccc3C)CC2)c1C | 30.6 µM (active) |
| Cc1nnc(SCC(=O)NCc2ccccc2Cl)c2nn(-c3ccccc3)c(C)c12 | inactive |
| CCC1CCCCN1CCCNC(=O)c1cc2c(Cl)nc3ccccc3c2s1 (stereo not drawn) | inactive |
| Cc1ccc(NC(=O)c2nc(S(=O)(=O)Cc3cccc(C)c3)ncc2Cl)cc1 | 30.6 µM (active) |
| Cc1cc(F)ccc1NS(=O)(=O)c1ccc(-n2cccn2)cc1 | inactive |
| CCOCCCNC(=O)c1c(NC(=O)c2nc(SC)ncc2Cl)sc2c1CCCC2 | inactive |
| Cc1ccc(CCNC(=O)C2CCN(c3nnc(-n4cccc4CNc4ccc(C)cc4)s3)CC2)cc1 | inactive |

| Compound | Potency |
| --- | --- |
| Cc1ccc(Cn2c(C)c3cnn(CC(=O)NCc4ccccc4)c(=O)c3c2C)cc1 | inactive |
| COc1ccccc1Nc1c2c(nc3ccc(NC(=O)/C=C/c4cc(OC)c(OC)c(OC)c4)cc13)CCCC2 | 17.2 µM (active) |
| CCc1ccc(NC(=O)CN2CCSc3ccc(S(=O)(=O)N4CCCC4)cc32)cc1 | inactive |
| Cc1ccccc1CNC(=O)CSc1nnc(C)c2c(C)n(-c3ccccc3)nc12 | inactive |
| CC(=O)N1CCCc2cc(S(=O)(=O)N3CCCC(C(=O)N4CCN(c5cccc(Cl)c5)CC4)C3)ccc21 (stereo not drawn) | 27.3 µM (active) |
| Cc1ccc(C)n1-c1nnc(N2CCC(C(=O)NCc3ccccc3Cl)CC2)s1 | inactive |
| Cc1ccc(OCCSc2nc3ccc(NC(=O)COc4ccc(C)cc4)cc3s2)cc1 | inactive |
| COc1cccc(NC(=O)N(Cc2cn(C)c3ccccc23)C2CCCCCC2)c1 | inactive |
| CCOC(=O)C1CCN(C(=O)CSc2c3c(nc4ccc(Cl)cc24)CCCC3)CC1 | inactive |
| O=C(c1ccc2c(c1)N(Cc1ccc(F)cc1)C(=O)c1ccccc1S2(=O)=O)N1CCN(c2ccccn2)CC1 | inactive |
| CCOC(=O)c1ccc(N2C(=O)c3n[nH]c(C)c3C2c2ccc(O)c(OC)c2)cc1 (stereo not drawn) | inactive |
| CCCS(=O)(=O)c1ncc(Cl)c(C(=O)Nc2scc(-c3ccccc3)c2C(=O)OCC)n1 | 27.3 µM (active) |
| Cc1cccc(Nc2cc(C)nc(-n3nc(C)cc3C)n2)c1 | inactive |
| COc1ccc(-c2onc(C)c2C)cc1S(=O)(=O)NCC1CCN(Cc2cccc(F)c2)CC1 | inactive |
| COc1ccc(CCNC(=O)c2cc(=O)c3c(C)cc(C)cc3o2)cc1OC | inactive |
| O=C(c1ccc(C(F)(F)F)cc1)N1CCC(c2nc(-c3ccc(S(=O)(=O)N4CCCC4)cc3)no2)CC1 | inactive |
